Results published in PubChem BioAssay (NCATS).
Where “and” joins values, the source holds several entries; their conditions need not be identical. Equal entries are not always repeated. Inconclusive results are not listed. Calls of active or inactive are those of the source. Unless noted, calls come from the whole dose curve; as a rule, active = well fitted curve in the direction sought with a large enough effect; inconclusive = small, poorly fitted or top-dose-only effect, or another doubt; inactive = no such curve, though single readings can be large; an effect the other way counts as inactive or inconclusive.

How the values were obtained:
[1] = target: Cellular tumor antigen p53 (Homo sapiens) (UniProt P04637); test: Primary qHTS for small molecule compounds that upregulate eGFP-tagged delta133p53alpha (in N-terminal) cells. (AID 2060322); details: NCI-H358 eGFP-delta133p53alpha fluorescence, 24 h; activation: hits give high values;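 note: cells pre-induced with doxycycline then dosed without doxycycline; 0% = DMSO vehicle and 100% = reference activator; nearly all actives have a fitted effect of over 75% in size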
Chain of Cellular tumor antigen p53 (Homo sapiens) (P04637 whole entry, looked up): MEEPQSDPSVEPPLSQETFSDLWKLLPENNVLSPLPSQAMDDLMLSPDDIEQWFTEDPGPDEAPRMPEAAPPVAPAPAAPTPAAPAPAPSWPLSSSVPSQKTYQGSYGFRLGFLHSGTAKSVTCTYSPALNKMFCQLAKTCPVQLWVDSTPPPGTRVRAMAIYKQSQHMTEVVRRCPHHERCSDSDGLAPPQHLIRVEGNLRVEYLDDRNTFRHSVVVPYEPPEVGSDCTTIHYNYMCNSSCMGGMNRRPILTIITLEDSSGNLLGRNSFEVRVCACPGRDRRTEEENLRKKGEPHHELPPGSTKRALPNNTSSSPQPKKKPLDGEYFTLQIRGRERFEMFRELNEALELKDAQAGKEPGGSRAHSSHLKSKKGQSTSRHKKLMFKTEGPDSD
Procedure, shortened: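 NCI-H358 cells pre-induced 24 h with 10 ng/ml doxycycline for eGFP-delta133p53alpha, plated dox-free and exposed 24 h at 37C to titrated compounds. Fixed, Hoechst-stained; gated GFP peak intensity by laser scanning cytometry, normalized to DMSO (0%) and 57.5 uM 5-azacytidine (100%).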

[2] = target: Cellular tumor antigen p53 (Homo sapiens) (UniProt P04637); test: Primary qHTS for small molecule compounds that upregulate eGFP-tagged delta133p53alpha (in C-terminal) cells. (AID 2060324); details: NCI-H358 delta133p53alpha-eGFP (C-terminal tag), GFP fluorescence imaging, 24 h; series mostly up to 57.5 µM;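 note: 0% = DMSO wells and 100% = 57.5 µM 5-azacytidine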
Procedure, shortened: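 Concentration-response screen: compounds titrated onto pre-induced NCI-H358 D133p53a-eGFP cells, incubated one day, fixed with 3.5% PFA. Per-cell GFP peak intensity was gated, then normalized against intraplate controls.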

[3] = target: Aldehyde dehydrogenase, mitochondrial (Homo sapiens) (UniProt P05091); test: qHTS for Inhibitors of the Aldehyde Dehydrogenase Family (ALDH2) Validation screens (AID 2061302; active = well fitted inhibition curve with a large enough effect; title and protocol of this record describe different tests;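 note: plate controls were DMSO vehicle for no effect and maximal DPI positive control response for full effect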); details: ALDH inhibition qHTS; series mostly up to 42.6 µM
[4] = target: Retinaldehyde dehydrogenase 3 (Homo sapiens) (UniProt P47895); test: qHTS for Inhibitors of the Aldehyde Dehydrogenase Family (ALDH1A3) Validation screen (AID 2061312); details: ALDH1A3 enzyme inhibition qHTS validation, fluorescence; series mostly up to 84.7 µM; note: % is set by controls: 0 for no effect and ±100 for the full control effect; nearly all actives have a fitted effect of over 45% in size

Cn1c(=O)c2[nH]c(-c3ccccc3)nc2n(C)c1=O
inactive: activation [1] -37% | Potency [2] | Potency [3] | Potency [4]

CCCCCCCC/C=C\CCCCCCCC(=O)NCCc1ccc(O)c(O)c1
inactive: activation [1] 9.28% | Potency [2] | Potency [3] | Potency [4]

COC(=O)c1c(C)[nH]c(C)c1C(=O)c1ccccc1Cc1ccccc1
inactive: activation [1] -23.2% | Potency [2] | Potency [3] | Potency [4]

O=C(Nc1ccccc1)c1cc([N+](=O)[O-])ccc1Cl
inactive: activation [1] 24.9% | Potency [2] | Potency [3] | Potency [4]

CCCCCCCCCCC/C=C\C(C)(C)/C=C\CCCC(=O)O
inactive: activation [1] -22.9% | Potency [2] | Potency [3] | Potency [4]

O=c1[nH]c2ccccc2c2ccccc12
inactive: activation [1] 11.2% | Potency [2] | Potency [3] | Potency [4]

COc1ccc2c(c1)c(CC(=O)O)c(C)n2C(=O)c1ccccc1
inactive: activation [1] -16.8% | Potency [2] | Potency [3] | Potency [4]

OC[C@H]1O[C@@H](n2cnc3c(NC4CCCCC4)ncnc32)[C@H](O)[C@@H]1O
inactive: activation [1] 5.46% | Potency [2] | Potency [3] | Potency [4]

Cn1c(=O)[nH]c2ncn(C)c2c1=O
inactive: activation [1] -21.1% | Potency [2] | Potency [3] | Potency [4]

NCC1OC(O[C@H]2[C@H](O)[C@@H](OC3C(O)C(N)CC(N)C3OC3OC(CO)C(O)C(O)C3N)O[C@@H]2CO)C(N)C(O)C1O (some centres undefined)
inactive: activation [1] 6.76% | Potency [2] | Potency [3] | Potency [4]

c1ccc2c(c1)CC(N1CCN(c3cccc4c3OCCO4)CC1)C2
inactive: activation [1] 1.22% | Potency [2] | Potency [3] | Potency [4]

Nc1nc(Cl)nc2c1ncn2[C@@H]1O[C@H](CO)[C@@H](O)[C@H]1O
inactive: activation [1] -6.39% | Potency [2] | Potency [3] | Potency [4]

Nc1ccc(CCNc2ncnc3c2ncn3C2OC(CO)C(O)C2O)cc1 (centres undefined)
inactive: activation [1] -6.89% | Potency [2] | Potency [3] | Potency [4]

CCN(c1nc(N)c(C(=O)N=C(N)N)nc1Cl)C(C)C
inactive: activation [1] -41.7% | Potency [2] | Potency [3] | Potency [4]

C#CCn1c(=O)c2c(ncn2C)n(C)c1=O
inactive: activation [1] -14.7% | Potency [2] | Potency [3] | Potency [4]

N#Cc1cc2nc(O)c(O)nc2cc1[N+](=O)[O-]
inactive: activation [1] -30.1% | Potency [2] | Potency [3] | Potency [4]

C[C@@H](CN1CCC(Cc2ccccc2)CC1)[C@@H](O)c1ccc(O)cc1
inactive: activation [1] -9.23% | Potency [2] | Potency [3] | Potency [4]

C[C@]12CC[C@@H]3c4ccc(O)cc4C[C@@H](CCCCCCCCCS(=O)CCCC(F)(F)C(F)(F)F)[C@H]3[C@@H]1CC[C@@H]2O (some centres undefined)
inactive: activation [1] 5.86% and -66.3% | Potency [2] | Potency [3] | Potency [4]

O=C(O)C1=CCCNC1
inactive: activation [1] -16.6% | Potency [2] | Potency [3] | Potency [4]

O=c1[nH]c2cc([N+](=O)[O-])c([N+](=O)[O-])cc2[nH]c1=O
inactive: activation [1] 41.5% | Potency [2] | Potency [3] | Potency [4]

CC(N)(C(=O)O)c1ccc(C(=O)O)cc1 (centres undefined)
inactive: activation [1] 7.46% | Potency [2] | Potency [3] | Potency [4]

CC1=C(C(=O)O)N2C(=O)[C@@H](NC(=O)C(N)c3ccccc3)[C@H]2SC1 (some centres undefined)
inactive: activation [1] 15.6% and -22.6% | Potency [2] | Potency [3] | Potency [4]

COc1ccc2c(c1)c(CC(=O)O)c(C)n2Cc1ccc(Cl)cc1
inactive: activation [1] -32.5% | Potency [2] | Potency [3] | Potency [4]

NCCCCN
inactive: activation [1] 16% | Potency [2] | Potency [3] | Potency [4]

O=C(O)C1CCNCC1
inactive: activation [1] -2.71% | Potency [2] | Potency [3] | Potency [4]

NCCNS(=O)(=O)c1cccc2c(Cl)cccc12
inactive: activation [1] -38% | Potency [2] | Potency [3] | Potency [4]

CC(C)[C@@H]1CC[C@@H](C)C[C@@H]1P(=O)(c1ccccc1)c1ccccc1
inactive: activation [1] -3.04% | Potency [2] | Potency [3] | Potency [4]

NC(N)=N[C@@H](CCC(=O)O)C(=O)O
inactive: activation [1] -4.46% | Potency [2] | Potency [3] | Potency [4]

Nc1nc2ccc(Cl)cc2n2c(-c3ccccc3)nnc12
inactive: activation [1] -21.3% | Potency [2] | Potency [3] | Potency [4]

OC[C@H]1O[C@H](n2cnc3c(N[C@H]4CCC[C@@H]4O)ncnc32)[C@H](O)[C@@H]1O
inactive: activation [1] -36% | Potency [2] | Potency [3] | Potency [4]

O=C(O)CP(=O)(O)O
inactive: activation [1] -13% and 17.7% | Potency [2] | Potency [3] | Potency [4]

NCCCCN=C(N)N
inactive: activation [1] -3.8% | Potency [2] | Potency [3] | Potency [4]

COc1cc(N)c(Cl)cc1C(=O)OCCN1CCCCC1
inactive: activation [1] -2.92% | Potency [2] | Potency [3] | Potency [4]

C[N+](C)(C)CC=O
inactive: activation [1] -21.7% | Potency [2] | Potency [3] | Potency [4]

CCN(Cc1ccncc1)C(=O)C(CO)c1ccccc1 (centres undefined)
inactive: activation [1] 3.95% and 13.2% | Potency [2] | Potency [3] | Potency [4]

CSC(N)=NCCC[C@H](N)C(=O)O
inactive: activation [1] 3.33% | Potency [2] | Potency [3] | Potency [4]

CCCOC(=O)c1c(-c2ccccc2)nc(CC)c(C(=O)SCC)c1CCC
inactive: activation [1] -30.9% | Potency [2] | Potency [3] | Potency [4]

NC(N)=NC(N)=Nc1cccc(Cl)c1
inactive: activation [1] -3.06% | Potency [2] | Potency [3] | Potency [4]

CN(C)CCCN1c2ccccc2CCc2ccccc21
inactive: activation [1] -0.565% and -9% | Potency [2] | Potency [3] | Potency [4]

Nc1nc2c(ncn2[C@@H]2O[C@H](CO)[C@@H](O)[C@@H]2O)c(=O)[nH]1
inactive: activation [1] -6.66% | Potency [2] | Potency [3] | Potency [4]

CCCCCCC/C=C\CCCCCCCCC(=O)O
inactive: activation [1] -38.4% | Potency [2] | Potency [3] | Potency [4]

NCCS
inactive: activation [1] -9.6% and 3.67% | Potency [2] | Potency [3] | Potency [4]

CC(C(=O)O)c1ccc(CC2CCCC2=O)cc1 (centres undefined)
inactive: activation [1] -10% and 11.7% | Potency [2] | Potency [3] | Potency [4]

O=c1n(CCCN2CCN(c3cccc(Cl)c3)CC2)nc2ccccn12
inactive: activation [1] -7.53% and 33.4% and -0.284% | Potency [2] | Potency [3] | Potency [4]

C[C@]12CCC(=O)C=C1CC[C@@H]1[C@@H]2CC[C@@]2(C)[C@H]1CC[C@]2(O)C(=O)CO
inactive: activation [1] 12.6% and 23.7% | Potency [2] | Potency [3] | Potency [4]

N[C@H](C(=O)O)[C@H]1C[C@@H]1C(=O)O
inactive: activation [1] 6.82% | Potency [2] | Potency [3] | Potency [4]

Cc1nc2c(OCc3ccccc3)cccn2c1CC#N
inactive: activation [1] 7.44% | Potency [2] | Potency [3] | Potency [4]

CO/N=C(\C(=O)N[C@@H]1C(=O)N2C(C(=O)O)=C(COC(C)=O)CS[C@H]12)c1csc(N)n1
inactive: activation [1] 2.44% | Potency [2] | Potency [3] | Potency [4]

CSc1ccccc1N1CCN(CCCCCC(=O)NC2CCCc3ccccc32)CC1 (centres undefined)
inactive: activation [1] -61.7% | Potency [2] | Potency [3] | Potency [4]

O=C(O)c1cc2cc(F)ccc2[nH]1
inactive: activation [1] -70.8% | Potency [2] | Potency [3] | Potency [4]

CC1OC1P(=O)(O)O (centres undefined)
inactive: activation [1] 13.6% | Potency [2] | Potency [3] | Potency [4]

Nc1cc(Cl)c(NC2=NCCN2)c(Cl)c1
inactive: activation [1] -1.06% | Potency [2] | Potency [3] | Potency [4]

O=C1/C(=C/c2ccsc2)CC/C1=C\c1cccs1
inactive: activation [1] 14.3% | Potency [2] | Potency [3] | Potency [4]

CN(C)CCN(Cc1cccs1)c1ccccn1
inactive: activation [1] -15.3% and -8.14% | Potency [2] | Potency [3] | Potency [4]

CC(C)(NS(=O)(=O)c1ccc(Oc2ccc(F)cc2)cc1)C(=O)NO
inactive: activation [1] -8.16% | Potency [2] | Potency [3] | Potency [4]

CN(CC[C@@H](Oc1ccc(C(F)(F)F)cc1)c1ccccc1)CC(=O)O
inactive: activation [1] 2.22% | Potency [2] | Potency [3] | Potency [4]
